Laboratory results as given in publication PMC4336329 (PLoS ONE, 2015).
Screen size: about 310,000 compounds; about 14,000 (4.5%) showed an effect of 50% or more. Effects have a minus sign here. The sample holds strong results, similar compounds and a random draw of the others, so the mix is not that of the screen.

Molecular target: human ether-à-go-go-related gene (hERG) potassium channel (human, UniProt Q12809)
Assay: primary screen, population patch clamp on CHO cells stably expressing hERG; higher = less effect of the substance
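Note: peak tail current of the secondary pulse compared with the same well before compound.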

human ether-à-go-go-related gene (hERG) potassium channel, sequence (Q12809 whole entry, looked up): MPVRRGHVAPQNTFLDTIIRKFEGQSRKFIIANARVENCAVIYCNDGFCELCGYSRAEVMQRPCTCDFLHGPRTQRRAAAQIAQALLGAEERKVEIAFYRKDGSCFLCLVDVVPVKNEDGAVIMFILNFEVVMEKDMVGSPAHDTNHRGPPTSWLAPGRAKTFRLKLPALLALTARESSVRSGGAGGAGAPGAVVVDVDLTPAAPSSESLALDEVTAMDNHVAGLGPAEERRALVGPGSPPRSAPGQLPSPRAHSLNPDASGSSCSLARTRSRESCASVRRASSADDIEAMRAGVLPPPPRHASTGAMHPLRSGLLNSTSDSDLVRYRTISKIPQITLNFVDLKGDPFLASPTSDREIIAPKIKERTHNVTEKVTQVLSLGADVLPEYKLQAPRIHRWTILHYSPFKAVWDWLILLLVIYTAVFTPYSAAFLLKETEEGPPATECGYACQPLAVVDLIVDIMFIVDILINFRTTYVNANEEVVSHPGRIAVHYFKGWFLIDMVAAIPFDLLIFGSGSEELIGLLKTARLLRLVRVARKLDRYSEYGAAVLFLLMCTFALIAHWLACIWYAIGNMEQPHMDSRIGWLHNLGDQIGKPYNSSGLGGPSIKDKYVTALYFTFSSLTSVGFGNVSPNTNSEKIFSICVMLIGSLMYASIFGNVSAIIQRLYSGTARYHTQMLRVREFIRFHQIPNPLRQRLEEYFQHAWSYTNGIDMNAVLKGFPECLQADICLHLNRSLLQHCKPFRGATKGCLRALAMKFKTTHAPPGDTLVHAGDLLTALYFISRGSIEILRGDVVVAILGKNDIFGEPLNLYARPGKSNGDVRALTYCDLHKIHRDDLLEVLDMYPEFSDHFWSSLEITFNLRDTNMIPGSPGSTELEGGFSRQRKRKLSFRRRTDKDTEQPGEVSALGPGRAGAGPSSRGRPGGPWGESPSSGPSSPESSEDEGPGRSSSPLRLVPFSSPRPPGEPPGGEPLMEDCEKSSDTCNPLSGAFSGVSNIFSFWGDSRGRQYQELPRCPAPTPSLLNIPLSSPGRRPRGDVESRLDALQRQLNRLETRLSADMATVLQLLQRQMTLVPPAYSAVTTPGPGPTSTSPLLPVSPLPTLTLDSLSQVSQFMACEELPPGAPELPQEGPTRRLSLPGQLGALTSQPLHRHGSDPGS

Row | Compound | hERG current change (%, negative = inhibition) at 10uM [%]
1 | CCN(CC)C(=O)Cn1cc(S(=O)(=O)CC(=O)Nc2ccc3c(c2)OCCO3)c2ccccc21 | -9.47
2 | O=S(=O)(NC1=NCCCCCC1)c1cccs1 | 3.19
3 | NC(=O)Cn1cc(C(=O)c2ccccc2F)c2ccccc21 | 25.1
4 | O=C(O)c1ccc(N/N=C/C2=C(N3CCOCC3)C(=C\c3ccccc3)/CC2)cc1 | 7.96
5 | Cc1ccc(S(=O)(=O)NCC(=O)N(CC2CCCO2)C(C(=O)NC2CCCC2)C(C)C)cc1 (stereo not drawn) | -1.47
6 | CCC(C(=O)Nc1ccc2c(c1)OCCO2)c1ccccc1 (stereo not drawn) | 13.4
7 | CC(C)c1nnc(NC(=O)CCC(=O)NC2CCCCC2)s1 | 1.73
8 | CC(=O)c1cccc(CN2CCC(n3nccc3NC(=O)CCCc3ccccc3)CC2)c1 | -37.8
9 | O=C(COc1ccc([N+](=O)[O-])cc1)N(C1CCCCC1)C1CCS(=O)(=O)C1 (stereo not drawn) | -37
10 | O=[N+]([O-])c1ccccc1C1Nc2cccc3cccc(c23)N1 | 11.8
11 | CS(=O)(=O)Oc1ccc(/C=C2\C(=N)N3N=C(CC(=O)N4CCOCC4)SC3=NC2=O)cc1Cl | -2.27
12 | CSCC[C@H](NC(=O)COc1ccc(Cl)cc1Cl)c1nc2ccccc2[nH]1 | 14.7
13 | COCc1ccc(C(=O)N2CCCC(Nc3ccc(C(C)C)cc3)C2)o1 (stereo not drawn) | -0.274
14 | CC(CN1C(C)CCCC1C)OC(=O)c1ccc(Cl)cc1 (stereo not drawn) | -44.8
15 | O=C(c1cccc(C(F)(F)F)c1)N1CCN(CCc2ccccc2)CC1 | -47.8
16 | Cc1ccc(C)c(C2=CSC3=NS(=O)(=O)CCN23)c1 | 12.3
17 | CC(C(=O)N1CCc2ccccc21)N(C)CC(=O)Nc1ccccc1Cl (stereo not drawn) | -29.2
18 | CSc1ccccc1NC(=S)N/N=C/c1cccn1Cc1ccc(F)cc1 | -6.67
19 | CCN1CCN(CCNC(=O)c2ccc(CS(=O)(=O)c3c(Cl)cccc3Cl)o2)CC1 | -8.19

Row | Compound | hERG current change (%, negative = inhibition) at 10uM [%]
20 | CC[n+]1c(/C=C/C=C/c2ccc(N(C)C)cc2)sc2ccccc21.[O-][Cl+3]([O-])([O-])[O-] | -73.4
21 | CCN1CCN(CC(=O)Nc2sc3c(c2C#N)CCC(C)C3)CC1 (stereo not drawn) | -51.7
22 | O=S(=O)(c1ccc(F)cc1)N1CCN=C1SCc1cccnc1 | -27.6
23 | COC(=O)c1sccc1NC(=O)c1cc(C)on1 | 4.01
24 | CCn1cc(CNC(=O)c2cc(-c3ccccc3OC)nc3ccccc23)c(C)n1 | -19.5
25 | CCc1ccc(-c2cc(C)no2)cc1S(=O)(=O)N1CCN(c2ccccc2)CC1 | 3.41
26 | Cc1ccc(S(=O)(=O)N(CC(=O)NCCSCc2ccco2)c2ccc(F)cc2)cc1 | -28.3
27 | CCN1CCCC1CNC(=O)c1cn(CC)c2ccc(S(=O)(=O)N3CCCCCC3)cc2c1=O (stereo not drawn) | -66.5
28 | Cc1ccc(S(=O)(=O)N2CCOCC2)cc1C(=O)NCc1ccccn1 | -0.76
29 | Cc1occc1-c1nnc(SCC(=O)Nc2c(F)cccc2F)n1C | -7.23
30 | CC(=O)N1N=C(c2cccc([N+](=O)[O-])c2)OC1c1ccc(Br)cc1 (stereo not drawn) | -7.59
31 | O=C(OCC(=O)N1CCCC1=O)C1CCN(S(=O)(=O)c2c(Cl)cccc2Cl)CC1 | -36.1
32 | OCCC1CN(CC#Cc2ccccc2)CCN1Cc1ccccc1F (stereo not drawn) | -7.93
33 | CCOC(=O)c1c(NC(=O)CSc2nnc(Cc3ccccc3)o2)sc(C)c1C | 13.8
34 | Cc1cc(C(=O)N2CCN(c3ccc([N+](=O)[O-])cc3)CC2)co1 | -75.5
35 | CC1CCCN(C(=O)C(=O)Nc2ccc3nc4n(c(=O)c3c2)CCCCC4)C1 (stereo not drawn) | -17.8
36 | Cn1c(SCC(=O)N2CCOCC2)nnc1-c1ccc2ncccc2c1 | 15.4
37 | O=C1OCCC1Sc1nnc(-c2ccccc2Cl)n1Cc1ccccc1 (stereo not drawn) | 2.19
38 | CC1CN(C(=O)/C=C/c2ccc3c(c2)OCO3)CC(C)O1 (stereo not drawn) | -21

Row | Compound | hERG current change (%, negative = inhibition) at 10uM [%]
39 | CSc1ncccc1C(=O)N1CCCC(N2CCN(c3ccccc3F)CC2)C1 (stereo not drawn) | -12.4
40 | Cc1ccc2[nH]c(=O)c(CN(CCCN3CCOCC3)C(=O)Nc3cccc(Cl)c3)cc2c1 | -32.4
41 | CC(=O)N1CCC(c2c[nH]c3ccccc23)CC1 | 5.87
42 | COc1ccc(/C=C(\NC(=O)c2ccc([N+](=O)[O-])cc2)C(=O)N2CCOCC2)cc1 | -75
43 | CCOC(=O)CSc1nnc(-c2ccccc2)o1 | 7.66
44 | CCN(CC)P(=O)(c1n(CC)cc[n+]1CC)N(CC)CC.[I-] | 15.1
45 | Cc1ccc(S(=O)(=O)NCCC(=O)N2CCCCCC2)cc1 | 1.86
46 | COc1ccc(CNC(=O)CN(Cc2ccco2)C(=O)CNS(=O)(=O)c2ccc(C)cc2)cc1 | -73
47 | CC(Oc1ccc(Br)cc1)C(=O)NNC(=O)CCN1CCN(c2ccccc2)CC1 (stereo not drawn) | -61.9
48 | Cl.OC(COCc1ccccc1)CN1CCCCC1 (stereo not drawn) | 6.73
49 | COc1cccc(-n2nc(C(=O)N3CCN(Cc4ccccc4)CC3)c3ccccc3c2=O)c1 | -50.3
50 | CCOC(=O)C1CCN(C(=O)COC(=O)c2oc3ccc(OC)cc3c2C)CC1 | -55.6
51 | C=CCN(c1ccc(C(=O)NCCCn2ccnc2)cc1)S(C)(=O)=O | 12.3
52 | COc1ccc(S(=O)(=O)CC(=O)c2cc3cccc(C)c3oc2=O)cc1 | 5.51
53 | O=C(CO/N=C/c1ccc(Cl)cc1Cl)NNC(=O)c1ccc(Cl)cc1Cl | 3.17
54 | Cc1ccc(Nc2nnc(SCc3cc(=O)n4cc(C)ccc4n3)s2)cc1 | -36.6
55 | CCN1CCN(c2ccc(NC(=O)COc3ccccc3Cl)cc2)CC1 | -40.7
56 | Cn1nnc(NC(=O)c2ccc3ccccc3c2)n1 | 5.99
57 | COc1cccc(CN(C)C(=O)c2cc(COc3ccc(-n4cncn4)cc3)on2)c1 | -79.9
